PubChem BioAssay (NCATS)
Records with an inconclusive call do not appear. Entries that show only a call come without a potency. The source made the active and inactive calls. Calls follow the shape of the dose curve; as a rule, active = well fitted inhibition curve with a large enough effect; inconclusive = small, poorly fitted or top-dose-only effect; inactive = flat fitted curve, though single readings scatter.

target: Calcium and integrin-binding protein 1 (Homo sapiens) (UniProt Q99828); assay: Primary qHTS for Identification of Calcium Integrin Binding Protein 1 (CIB1) Competitor (AID 1508620); settings: CIB1-GST / FITC-alphaIIb peptide fluorescence polarization; series mostly up to 114 µM;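 also: GST tagged CIB1 binding a fluorescein labelled alphaIIb integrin peptide tracer; top concentration of the series differs between compounds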
Sequence (Q99828 whole entry, looked up): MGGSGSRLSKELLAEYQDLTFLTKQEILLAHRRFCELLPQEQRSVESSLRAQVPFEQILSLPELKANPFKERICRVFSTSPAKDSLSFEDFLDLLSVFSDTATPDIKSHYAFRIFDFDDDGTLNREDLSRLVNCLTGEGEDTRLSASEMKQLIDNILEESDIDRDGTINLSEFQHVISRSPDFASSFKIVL
Procedure, shortened: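 CIB1-GST (1 uM final) and compound incubated 15 min at room temperature before adding FITC-alphaIIb peptide tracer (100 nM final). Competition for binding read by fluorescence polarization (ex 480, em 540) after another 15 min at room temperature.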

Row | Compound | Potency
1 | Cc1cc(C)c(C)c(S(=O)(=O)N2CCN(S(=O)(=O)c3ccc4c(c3)OCCO4)CC2)c1C | inactive
2 | c1csc(CNc2ccc(N3CCOCC3)cc2)c1 | inactive
3 | O=C(N1Cc2ccc(Nc3nn4c(=O)c5ccccc5nc4s3)cc2C1)C(F)(F)F | inactive
4 | CCCCC(O)C(=O)Nc1cc(C(F)(F)F)ccc1Cl (configuration not stated) | inactive
5 | N#CN1CCC(NC(=O)c2ccc(F)cc2)CC1 | inactive
6 | CC(C)(C)[C@H](NC(=O)c1ccc(N)c(Cl)c1)C(=O)N1CCC[C@H]1C(=O)N[C@H](C#N)Cc1nn[nH]n1 | inactive
7 | C#CCOc1cc(C2=Nn3c(nnc3-c3ccc(OCC(C)=O)cc3)SC2)ccc1OC | inactive
8 | O=S(=O)(Nc1cnc2ccccc2c1)c1ccc(NCc2ccc(Br)cc2O)cc1 | inactive
9 | COc1ccc(-n2c(C)c(C(C)=O)c3ccccc32)cc1 | inactive
10 | Oc1cc(NCCc2cccnc2)cc2cccnc12 | inactive
11 | N#Cc1nc(Nc2cc(F)cc(F)c2)c2ncn(CCCO)c2n1 | inactive
12 | COc1ccccc1C(=O)NCCc1nc2ccccc2n1CCOc1ccc(C)cc1 | inactive
13 | COc1ccc2ncnc(NCc3cccs3)c2c1-c1ccc2c(c1)OCO2 | inactive
14 | CC(C)c1ccccc1SC1=NS(=O)(=O)c2ccccc21 | inactive
15 | O=C(Nc1ccc(-c2nc3ccccc3[nH]2)cc1)c1ccc2n[nH]nc2c1 | inactive
16 | COc1cc(NC(=O)C(OC(=O)CNC(=O)c2ccccc2)c2ccccc2)cc(C(F)(F)F)c1 (configuration not stated) | inactive
17 | O=S(=O)(Nc1nccs1)c1ccc(NCc2cccc(Cl)c2Cl)cc1 | inactive
